PubChem BioAssay (NCI)
About 83,000 compounds went through this panel and 20% of them were active in at least one assay; those are over-represented in the sample as a whole.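 Method: cells in 96-well plates; compound added at one concentration; 48 h incubation; percent growth measured; values under 10 scored active.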 A number with no mark means an inactive call. The source made the active and inactive calls.

Tested on: HL-60(TB) leukemia
Assay: NCI-60 one-dose screen, 48 h (100 = growth as untreated, 0 = no growth, -100 = all killed)
Settings: 10 µM unless noted

Row | SMILES | growth
1 | Oc1c(I)cc(I)cc1CNCCCN(Cc1ccccn1)Cc1ccccn1 | -27.1% (active)
2 | ClC(Cl)c1nc(-c2ccccc2)n2nc(-c3ccccc3)cc2n1 | -7.03% (active)
3 | CCOC(=O)c1nc2c3ccccc3cnn2c1C(=O)c1ccc(OC)cc1 | 102%
4 | C#CCn1cnc2cnc(Nc3cccc(NC(=O)C=C)c3)nc21 | 8.32% [6.25 µM] (active)
5 | CCN(CCO)CCCOc1ccc2c(Nc3cc(CC(=O)Nc4cccc(F)c4)[nH]n3)ncnc2c1 | -2.32% (active)
6 | Fc1ccc(CNCCNc2ncnc3c2cnn3-c2ccccc2)cc1 | 83.1%
7 | Cc1cc(O)c(C2=NN(c3ccc(S(N)(=O)=O)cc3)C(c3ccccc3O)C2)cc1Cl (stereo not given) | -35.4% (active)
8 | COc1cc(C2C3=C(COC3=O)Nc3cc4c(cc32)CCC4)cc2c1OCO2 (stereo not given) | 10.4%
9 | Cc1cccc2c3c(sc12)C(c1ccc(F)cc1)C(C#N)=C(N)O3 (stereo not given) | -21.8% (active)
10 | O=C1NC(=O)C(Cc2ccccc2)(Cc2ccccc2)N1 | 122%
11 | COc1ccc(-c2cc(-c3ccccc3)nc(SCCCC(=O)NO)n2)cc1OC | -12.2% (active)
12 | Cc1cccc2c1S/C(=C/c1ccc([N+](=O)[O-])cc1)C2=O | 101%
13 | COc1cc(C2CC(c3ccc(Cl)cc3)=NN2C(C)=O)ccc1Oc1nc2c(c(=O)n(C)c(=O)n2C)n1C (stereo not given) | 94.2%
14 | CCCc1nn(C)c2c(=O)[nH]c(-c3cc(S(=O)(=O)N4CCN(C)CC4)ccc3OCC)nc12 | 114%
15 | COc1ccc(-c2cc(-c3cc(OC)c(OC)c(OC)c3)c(C#N)c(=O)n2CCCCC(=O)NO)cc1 | 44%
16 | O=C(Nc1cccc(-n2cc(-c3ccncc3)c(-c3cc(O)cc(Cl)c3)n2)c1)c1cc(C(F)(F)F)cc(C(F)(F)F)c1 | 21.4%
17 | COc1cc2c(cc1O)CCc1cc(O)cc(OC)c1-2 | 76.4%
18 | COc1ccc(-c2nc(N/N=C/c3cccc(Br)c3)nc(N3CCOCC3)c2C#N)cc1 | 10.7%
19 | COc1ccc(C(=O)Nc2ncc(Cc3ccc(Cl)cc3)s2)cc1 | -11% (active)
20 | CCSc1oc(-c2ccccc2)nc1[P+](c1ccccc1)(c1ccccc1)c1ccccc1 | -35.1% (active)

Row | SMILES | growth
21 | COc1ccc2c(c1)C=C1CSCC3=Cc4cc(OC)ccc4OC13O2 | -5.12% (active)
22 | CN1CCN(Cc2ccc(NC(=O)c3cncc(C#Cc4ncc5ccccn45)c3)cc2C(F)(F)F)CC1 | -3.92% (active)
23 | C1C[S+]2CC[S+]1CC2 | 111%
24 | CCOC(=O)c1cc(Cl)c(O)c(Cl)c1 | 64.9%
25 | COc1ccc(-c2nn(-c3ccc(NC(=O)c4cc(Cl)cc(Cl)c4)cc3)cc2-c2ccncc2)cc1Cl | 20.3%
26 | CCOc1cc(-c2ccc[nH]2)[nH]c1/C=C1\N=C(C)C(C(=O)OC)=C1C | -42.7% (active)
27 | COc1cc(/C(=C2/O[C@@H]([C@H]3COC(C)(C)O3)[C@H]3OC(C)(C)O[C@@H]23)c2ccc3ccccc3c2)cc(OC)c1OC | 59.2%
28 | O=C(Nc1cc(C(F)(F)F)cc(C(F)(F)F)c1)Nc1ccc(OCc2nnc(-c3ccc(Cl)cc3)o2)c(F)c1 | 5.4% (active)
29 | CC(C)(C)c1ccc(/C=C/C(=O)Nc2ccc(O)cc2)cc1 | -12.6% (active)
30 | CCCCCCCCc1ccc(OCCOCC[N+](C)(C)CC)cc1 (tested in a mixture with another compound) | 2.54% (active)
31 | O=C(Nc1cccc(-c2nc3ccccc3[nH]2)c1)c1cccc(NC(=O)c2ccco2)c1 | 88.9%
32 | CC(C)(C)N1CCC1C(N)=O (stereo not given) | 92.4%
33 | O=C(Nc1ccc(Oc2cccc(F)c2)c(Cl)c1)c1cnccn1 | 3.12% (active)
34 | CCN1C(=O)N(CC)C2C1NN=c1s/c(=C\c3cnc(C)n3C)c(=O)n12 (stereo not given) | -33.3% (active)
35 | COc1ccccc1NC(=O)C1CC(c2ccc(F)cc2)=NO1 (stereo not given) | 103%
36 | [O-]c1c[n+](-c2ccc(Cl)cc2)no1 | 89.4%
37 | CCN(CC)CC(=O)Nc1cccc(C(=O)OC(C)C)c1 | 93%
38 | C#CCOc1cccc(Nc2ncnc3cc(NC(=O)CCl)ccc23)c1 | -62.2% (active)
39 | CCN1C(=O)N(CC)C2Nn3c(s/c(=C\c4cccc(F)c4)c3=O)=NC21 (stereo not given) | 38.6%
40 | CC(=O)CC/C=C(\C)[C@H](O)[C@H](C)C(=O)O[C@H]1C[C@H](C)C=C2C=C[C@@]3(C)O[C@@H](O)CC(=O)[C@]3(C)[C@H]21 | -21.3% (active)
